Some test systems named below: SR leukemia; RPMI-8226 leukemia; OVCAR-8 ovarian; OVCAR-5 ovarian; OVCAR-4 ovarian; SK-OV-3 ovarian; IGROV1 ovarian; OVCAR-3 ovarian; HS 578T breast; NCI/ADR-RES ovarian; T-47D breast; BT-549 breast; MDA-MB-435 melanoma; SW-620 colon; MCF7 breast; HCT-116 colon; HCC-2998 colon; KM12 colon.
What all share (assay): NCI-60 one-dose screen, 48 h (100 = growth as untreated, 0 = no growth, -100 = all killed)
Holding throughout (conditions): 10 µM unless noted

Drawing on PubChem BioAssay (NCI), this text covers growth for eight compounds.

Each structure is given as a SMILES string. Several values for one entry are separate records, joined by “and”; a condition that tells them apart may be missing. Identical values can stand only once. The panel holds about 83,000 compounds, 20% with a hit somewhere; the sample as a whole holds those more often.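 Single-dose data. Exposure time 48 hours. Values below 10 considered active.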 Activity calls are given as the source filed them.

For the compound `O=C(Nc1cc(C(F)(F)F)cc(C(F)(F)F)c1)c1cc(Cl)ccc1O`, the growth in the assay on SR leukemia is -8.27% (active); with RPMI-8226 leukemia, -31.5% (active) and -35.6% (active); in the assay with OVCAR-8 ovarian, -37.8% (active) and 3.24% (active); in the assay on OVCAR-5 ovarian it was 27.2% (inactive) and 23.1% (inactive); with OVCAR-4 ovarian, 24.8% (inactive) and 20.3% (inactive); with SK-OV-3 ovarian, -56.9% (active) and 1.67% (active). Moreover, the growth with IGROV1 ovarian is 4.82% (active) and 9.9% (active); in the assay with OVCAR-3 ovarian, 19.3% (inactive) and 2.52% (active); in the assay on HS 578T breast it was -8.03% (active); in the assay with NCI/ADR-RES ovarian, -1.25% (active) and 2.06% (active); in the assay with T-47D breast, -14% (active) and -1.66% (active); in the assay on BT-549 breast, -31.5% (active). Besides, the growth was -21.2% (active) and -8.57% (active) with MDA-MB-435 melanoma; 2% (active) and 5.7% (active) in the assay on SW-620 colon; 3.02% (active) and 1.11% (active) with MCF7 breast; -20.2% (active) and -28.9% (active) in the assay with HCT-116 colon; -25.4% (active) and 4.04% (active) in the assay with HCC-2998 colon; -24.3% (active) and -33% (active) in the assay with KM12 colon.

`CCOC(=O)c1ccc(Nc2ncnc3c2cnn3-c2cccc(F)c2)cc1`: the growth in the assay on SR leukemia is 94.7% (inactive); in the assay on RPMI-8226 leukemia, 99.5% (inactive); in the assay on OVCAR-8 ovarian, 98.3% (inactive); in the assay with OVCAR-5 ovarian, 97.1% (inactive); in the assay with OVCAR-4 ovarian it was 99.7% (inactive); in the assay on SK-OV-3 ovarian, 120% (inactive). Moreover, the growth is 98.7% (inactive) in the assay on IGROV1 ovarian; 112% (inactive) with OVCAR-3 ovarian; 95.9% (inactive) with HS 578T breast; 103% (inactive) in the assay on NCI/ADR-RES ovarian; 100% (inactive) in the assay on T-47D breast; 100% (inactive) in the assay with BT-549 breast. Besides, the growth was 103% (inactive) with MDA-MB-435 melanoma; 99.8% (inactive) in the assay on SW-620 colon; 95% (inactive) in the assay on MCF7 breast; 99.3% (inactive) in the assay on HCT-116 colon; 104% (inactive) with HCC-2998 colon; 99.3% (inactive) in the assay on KM12 colon.

As for `CN1CCN(Cc2ccc(NC(=O)c3cccc(C#Cc4c(N)ncc5ccc(F)cc45)c3)cc2C(F)(F)F)CC1`, the growth is -24.6% (active) in the assay with SR leukemia; -33.6% (active) in the assay with RPMI-8226 leukemia; -51.5% (active) in the assay with OVCAR-8 ovarian; -57.7% (active) in the assay with OVCAR-5 ovarian; -47.6% (active) with OVCAR-4 ovarian; 6.69% (active) with SK-OV-3 ovarian. The growth with IGROV1 ovarian is -42.4% (active); with OVCAR-3 ovarian, -57.4% (active); in the assay on HS 578T breast, -37.9% (active); in the assay with NCI/ADR-RES ovarian, -44.7% (active); with T-47D breast it was 14.8% (inactive); with BT-549 breast, 28.5% (inactive). In addition, the growth is -95.9% (active) in the assay with MDA-MB-435 melanoma; -91.6% (active) in the assay with SW-620 colon; -80.9% (active) in the assay with MCF7 breast; -93.1% (active) in the assay with HCT-116 colon; -86.8% (active) in the assay with HCC-2998 colon; -82.1% (active) with KM12 colon.

Consider `CC(=O)N1N=C(c2ccc(Nc3nc(Nc4ccc(F)cc4)nc(Nc4ccc(Cl)cc4)n3)cc2)CC1c1ccc(N(C)C)cc1` (centres undefined), for which the growth with SR leukemia is -9.66% (active); with RPMI-8226 leukemia, 55% (inactive); in the assay on OVCAR-8 ovarian, 40.2% (inactive); with OVCAR-5 ovarian, 65.9% (inactive); with OVCAR-4 ovarian, 47.8% (inactive); in the assay on SK-OV-3 ovarian, 85.1% (inactive). The growth was 60.8% (inactive) with IGROV1 ovarian; 63.5% (inactive) in the assay on OVCAR-3 ovarian; 24.6% (inactive) in the assay with HS 578T breast; 48.3% (inactive) in the assay with NCI/ADR-RES ovarian; 24.3% (inactive) in the assay with T-47D breast; 69.5% (inactive) in the assay with BT-549 breast. Also, the growth is 18.7% (inactive) in the assay on MDA-MB-435 melanoma; 78.5% (inactive) in the assay with SW-620 colon; 29.9% (inactive) with MCF7 breast; 130% (inactive) and 24.2% (inactive) with HCT-116 colon; 22% (inactive) in the assay on HCC-2998 colon; 55.5% (inactive) in the assay on KM12 colon.

Consider `CCn1cc(C(=O)NN=C2CCCC2)c(=O)c2ccc(C)nc21`, for which the growth with SR leukemia was 99.2% (inactive); in the assay with RPMI-8226 leukemia, 92.7% (inactive); in the assay with OVCAR-8 ovarian, 90% (inactive); with OVCAR-5 ovarian, 94% (inactive); in the assay with OVCAR-4 ovarian, 83.7% (inactive); in the assay with SK-OV-3 ovarian, 91.2% (inactive). For the same compound, the growth with IGROV1 ovarian is 85% (inactive); in the assay with OVCAR-3 ovarian it was 94.3% (inactive); with HS 578T breast, 88.8% (inactive); in the assay with NCI/ADR-RES ovarian, 89.8% (inactive); with T-47D breast, 89% (inactive); in the assay on BT-549 breast, 83.5% (inactive). Besides, the growth in the assay on MDA-MB-435 melanoma was 86.9% (inactive); in the assay with SW-620 colon, 93% (inactive); in the assay on MCF7 breast, 83.4% (inactive); in the assay on HCT-116 colon it was 89.1% (inactive); with HCC-2998 colon, 89.6% (inactive); in the assay on KM12 colon, 94.7% (inactive).

Regarding `Cc1ccc(/C=C/c2c(C(=O)/C=C/c3ccccc3)c(C)nc3ccccc23)cc1`, the growth in the assay on SR leukemia was 12.7% (inactive); in the assay with RPMI-8226 leukemia, -7.87% (active); in the assay with OVCAR-8 ovarian, 1.99% (active); in the assay on OVCAR-5 ovarian, 1.05% (active); with OVCAR-4 ovarian, 39.9% (inactive); with SK-OV-3 ovarian it was 70.1% (inactive). Also, the growth is 11.3% (inactive) in the assay on IGROV1 ovarian; -22% (active) in the assay on OVCAR-3 ovarian; 35.6% (inactive) in the assay on HS 578T breast; 8.38% (active) in the assay on NCI/ADR-RES ovarian; 16.1% (inactive) in the assay on T-47D breast; 41.5% (inactive) in the assay on BT-549 breast. Also, the growth was -45.4% (active) in the assay with MDA-MB-435 melanoma; 3.35% (active) in the assay with SW-620 colon; 12.6% (inactive) in the assay on MCF7 breast; -54.7% (active) in the assay with HCT-116 colon; 20.6% (inactive) with HCC-2998 colon; 13.1% (inactive) in the assay on KM12 colon.

Take `O=C(Nc1ccccc1C(=O)N/N=C(\c1ccccc1)c1ccccn1)c1ccccc1`: the growth is 4.3% (active) in the assay on SR leukemia; 20.8% (inactive) with RPMI-8226 leukemia; 13.2% (inactive) with OVCAR-8 ovarian; 31.9% (inactive) with OVCAR-5 ovarian; 12.7% (inactive) in the assay with OVCAR-4 ovarian; 10.7% (inactive) in the assay on SK-OV-3 ovarian. Also, the growth was 20.9% (inactive) in the assay with IGROV1 ovarian; 28% (inactive) with OVCAR-3 ovarian; 65.2% (inactive) with HS 578T breast; 9.54% (active) in the assay on NCI/ADR-RES ovarian; 13.3% (inactive) in the assay on T-47D breast; 31.3% (inactive) in the assay with BT-549 breast. Also, the growth in the assay with MDA-MB-435 melanoma is 27.7% (inactive); with SW-620 colon, 29.2% (inactive); in the assay on MCF7 breast, 9.02% (active); in the assay on HCT-116 colon, 20.7% (inactive); in the assay with HCC-2998 colon it was 29.7% (inactive); with KM12 colon it was 21.6% (inactive).

For the compound `CN(C)CC1(C)Cc2ccsc2C1O` (centres undefined), the growth in the assay with SR leukemia was 102% (inactive) and 83.2% (inactive); in the assay with RPMI-8226 leukemia, 106% (inactive) and 98.8% (inactive); with OVCAR-8 ovarian, 110% (inactive) and 105% (inactive); with OVCAR-5 ovarian it was 101% (inactive) and 105% (inactive); in the assay with OVCAR-4 ovarian, 113% (inactive) and 100% (inactive); with SK-OV-3 ovarian it was 109% (inactive) and 104% (inactive). In addition, the growth in the assay with IGROV1 ovarian was 123% (inactive) and 110% (inactive); with OVCAR-3 ovarian, 127% (inactive) and 105% (inactive); in the assay on HS 578T breast it was 129% (inactive); in the assay with NCI/ADR-RES ovarian it was 106% (inactive) and 103% (inactive); with T-47D breast, 113% (inactive) and 100% (inactive); with BT-549 breast, 113% (inactive) and 102% (inactive). Besides, the growth with MDA-MB-435 melanoma was 111% (inactive) and 107% (inactive); in the assay with SW-620 colon it was 105% (inactive) and 112% (inactive); in the assay with MCF7 breast, 110% (inactive) and 105% (inactive); in the assay on HCT-116 colon it was 115% (inactive) and 104% (inactive); in the assay with HCC-2998 colon, 107% (inactive) and 103% (inactive); in the assay with KM12 colon, 116% (inactive) and 106% (inactive).
